From PubChem BioAssay AID1347426 (Functional Genomics Laboratory (NCATS/FGL), 2020)
The campaign covered roughly 31,000 sequences. About 1,400 (4.5%) were called active. Many of the other results were omitted from the sample, so actives are more common in it than they were. Unmarked numbers belong to inactive results.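 The calls were made as follows: active = median seed-adjusted z-score above 1 or below -1; inactive = the rest.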

Test: Novel Modifiers of Survival Motor Neuron (SMN) Protein: Gene Identification via Genome-wide siRNA Screen;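 also: luminescence tracks full-length SMN protein made from the SMN2 reporter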
Details: HEK293T SMN2-luciferase reporter, siRNA knockdown, 72 h; actives lie on both sides
Summary of the method: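 HEK293T cells stably expressing an SMN2 splicing/cDNA-luciferase reporter were reverse-transfected with a druggable-genome siRNA library and read by luminescence at 72 hours; hits defined by MAD score above 1.0 or below -1.0.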
CGACCAUCAUGGAAAACAUTT against ABCB8 showed a median seed-adjusted z-score of -0.558.
CCUCGGAAGAGAUCACUAUTT against POU2F1 gave a median seed-adjusted z-score of 0.317.
In the case of CAAUAGGAUUAUCAUGAGATT against MRS2, the median seed-adjusted z-score is reported as 1.38 (active).
In the case of CCAGUACGCUAUGGACGUATT against MDN1, the median seed-adjusted z-score is reported as 0.187.
GGGAAGAUAUUUGUCAGCATT against PLXNA2 gave a median seed-adjusted z-score of 0.308.
GCUAACCACUUGGAAGAUATT against PRMT7 showed a median seed-adjusted z-score of 0.204.
Sequence UGACGUGCACAGGAAGAAATT against OXCT2 has a median seed-adjusted z-score of -0.449.
In the case of CCACAACGGACAGUCCAUATT against CYP17A1, the median seed-adjusted z-score is reported as -1.39 (active).
Sequence GUACUUUUGACAACAUUUATT against NAT13 has a median seed-adjusted z-score of 0.
For GCACCUUUAGGCGAAGGAATT against SENP6, the median seed-adjusted z-score was -1.03 (active).
In the case of GCUCGUAAGAGUGCAAGUATT against USPL1, the median seed-adjusted z-score is reported as -1.87 (active).
In the case of GGACUAAAACUUUAAACUATT against POU4F2, the median seed-adjusted z-score is reported as 1.46 (active).
Work on GGAGAUUAGCAAGACCAUUTT against HOXC10 yielded a median seed-adjusted z-score of 0.000966.
CUGCUCACCCUUUACAUCATT against KIF12 gave a median seed-adjusted z-score of 0.0971.
GGUCCUCAUUGAAAACGAATT against BTBD11 showed a median seed-adjusted z-score of -0.00434.
GUCUAAAUCUCGUUCCAAATT against SRrp35 showed a median seed-adjusted z-score of -0.0574.
In the case of GGAAAUUACGGCUACAGAATT against AP1S3, the median seed-adjusted z-score is reported as 0.153.
Work on ACAUCAAAACACCAGCUUUTT against YBX2 yielded a median seed-adjusted z-score of 0.362.
For GCCUUACCUGGAGAACUGATT against VPS26A, the median seed-adjusted z-score was -1.55 (active).
In the case of AGUCCUCUAUCAACCUCUUTT against RXFP3, the median seed-adjusted z-score is reported as -0.0651.
For AGAGCGACCUCACCACCAATT against RAB1B, the median seed-adjusted z-score was 1.55 (active).
With GGCACUCCAUGCUCACUGUTT against AGPAT1 the median seed-adjusted z-score was -1.38 (active).
In the case of CCAUCACGUUCAUUACCUUTT against GAN, the median seed-adjusted z-score is reported as -1.07 (active).
In the case of CGACACCGGAUAAACCAAATT against HES1, the median seed-adjusted z-score is reported as -0.262.
Work on GGACCAUCGGGAUCAUCAATT against P2RX3 yielded a median seed-adjusted z-score of -0.44.
Work on GCAAGUCGUGAAACUAUAATT against YEATS4 yielded a median seed-adjusted z-score of 0.905.
For CCACGAGAUUUCACAAACATT against PRKD3, the median seed-adjusted z-score was -0.906.
GACCUGUCACAGAACCAGATT against VASN gave a median seed-adjusted z-score of 0.213.
With CCGAUCAAGUGAACAUAGATT against AKAP4 the median seed-adjusted z-score was 0.116.
CCAGCUCUUCUCUACCACATT against PAQR7 gave a median seed-adjusted z-score of -0.0406.
GGAAUUCCGUAAAAGCAUUTT against HOXC13 gave a median seed-adjusted z-score of -0.318.
Sequence CCAUCAACAUCGCCCUGAATT against PLOD1 has a median seed-adjusted z-score of 0.481.
For CUACCUUACUUUAACAUUATT against KCNS3, the median seed-adjusted z-score was 0.103.
AACCCUUUGUGGAACACCATT against PSMB4 showed a median seed-adjusted z-score of -0.16.
With GAUCAGGACUUUAUGUUCATT against ZNF225 the median seed-adjusted z-score was 0.0761.
In the case of CGGUGGGAUGGGAACGAAATT against DRAP1, the median seed-adjusted z-score is reported as 1.08 (active).
With GCUCAAGGCAUUCUACAAATT against SLC25A1 the median seed-adjusted z-score was 0.252.
In the case of GGGUGAAUGCUAUUGAGUUTT against MKRN1, the median seed-adjusted z-score is reported as -0.496.
CGUGUGAUCCAGAGACUUATT against KRT1 showed a median seed-adjusted z-score of -0.362.
With CGACAUAACUAUGUUCGGATT against ETF1 the median seed-adjusted z-score was -1.12 (active).
CCCUGAACAUACCUACUGATT against BRS3 gave a median seed-adjusted z-score of 0.224.
Work on CACGUGCAGAGUGUCGAUATT against EEF1D yielded a median seed-adjusted z-score of 0.421.
Work on CAAUGGAUCGGCUUCCUUATT against ADRA2B yielded a median seed-adjusted z-score of 0.00853.
For CAUCUUGAAGUCUUAUUAATT against MYOCD, the median seed-adjusted z-score was -0.121.
GUUCCAUCUUGAUCGAGUATT against RASSF9 gave a median seed-adjusted z-score of 0.314.
Work on GCAUUUGUUUGGGUUGCGATT against MTF2 yielded a median seed-adjusted z-score of 0.
For GUGACUAUGAGCUCAAAUATT against RAVER1, the median seed-adjusted z-score was -0.0873.
For GCAACAUAUGGGAAUUAGATT against MEIS1, the median seed-adjusted z-score was 0.
Work on GCAACCACCAAGAGUUUGATT against KCNS1 yielded a median seed-adjusted z-score of -0.167.
With AGAUGUUCUGAGGCUGAUATT against OASL the median seed-adjusted z-score was 1.02 (active).
Work on CGAUGCCUGUUAUAAAUUATT against RCAN3 yielded a median seed-adjusted z-score of 0.544.
With GCUGUACACCGGCAUCGUATT against SLC5A5 the median seed-adjusted z-score was 1.01 (active).
Sequence GCCGUGACCUACUUCAUCATT against SLC29A4 has a median seed-adjusted z-score of 0.0192.
In the case of GCGUUGACAGUGAUGCGUATT against SLC4A3, the median seed-adjusted z-score is reported as -0.7.
Sequence CUACCAGCCCUACACCAUUTT against CCL1 has a median seed-adjusted z-score of 0.537.
With CAAGCAUGGUCUUUCUACUTT against TUBB2A the median seed-adjusted z-score was 1.03 (active).
Sequence AGAUGAUUCUAGAAUCCAATT against STK32B has a median seed-adjusted z-score of 0.683.
In the case of GAGUCACAUUUGAGGUUCATT against CSF2RA, the median seed-adjusted z-score is reported as -0.227.
With CGACAAUGUUAAGUUCAUATT against SULT6B1 the median seed-adjusted z-score was 0.
GGGAGAGUGUGCUACGAAATT against NEIL1 showed a median seed-adjusted z-score of -0.168.
With CCAUUGCAAUCAACACCAATT against ALOX5 the median seed-adjusted z-score was -0.201.
GGAAGAAACGGAGACUCAATT against DPF1 showed a median seed-adjusted z-score of 0.144.
For GCUCAGCCCUUACUGUACATT against ZNF569, the median seed-adjusted z-score was 0.425.
With ACUUUGUCCGUGUGUCUUATT against SLC30A3 the median seed-adjusted z-score was -1.26 (active).
For GGCUUCUUGUCCAACCCUATT against CILP, the median seed-adjusted z-score was 0.0436.
GAGUGGAGCGUACAUCCUATT against ZXDA showed a median seed-adjusted z-score of -0.0748.
For GGAUGUGAACGGGCACAUUTT against CDC42BPG, the median seed-adjusted z-score was 0.153.
In the case of CCAGCGAGCUGAUCCUCAATT against MYCN, the median seed-adjusted z-score is reported as 0.00242.
CCACAGUUCCUGUCAUGUUTT against ACMSD showed a median seed-adjusted z-score of 0.
With GAAGCGGCAUUAGCAGAGATT against ISOC1 the median seed-adjusted z-score was 0.104.
Work on GGAGGCUCGUUUUCCCGUATT against EGR4 yielded a median seed-adjusted z-score of 0.
For UCGAUAUUCUAAGAUCACATT against UBE2D3, the median seed-adjusted z-score was 1.62 (active).
In the case of CCCACAUUCUUGUCCGGCATT against ADAMTS4, the median seed-adjusted z-score is reported as -0.0153.
In the case of CCAGAUGGAUGUACACUGUTT against PDE6C, the median seed-adjusted z-score is reported as 0.205.
For CUCCUAAAGUGCAUCGCAATT against GUF1, the median seed-adjusted z-score was 0.119.
Work on CCAUCUUAAACUCGCUCUATT against GPR114 yielded a median seed-adjusted z-score of 0.805.
CUCUUUGACGUGUCUCAUATT against AMT gave a median seed-adjusted z-score of -0.506.
Work on CCACUUUAAUAAACGUGCUTT against TIMM10 yielded a median seed-adjusted z-score of 0.0738.
With CAUUAGUACUUCGAUCUAUTT against PHCA the median seed-adjusted z-score was 0.0568.
GGCUUUGCUUAAGUUCAAATT against LPCAT4 showed a median seed-adjusted z-score of 0.338.
For GAACUGGGCGAGUAUUACATT against SUPT5H, the median seed-adjusted z-score was -4.02 (active).
In the case of UGCUCUACAUCAACCCUGATT against FSHR, the median seed-adjusted z-score is reported as -0.462.
GAACCUGGAUCACAUAAUATT against DFFB gave a median seed-adjusted z-score of 0.242.
CUGUGGGAGUUAUUGUCAATT against CDH13 showed a median seed-adjusted z-score of 0.
With ACAAGAACCCUGACAAUAATT against DNAJB8 the median seed-adjusted z-score was -1.09 (active).
CGUGAUCAAUAGGAAAAUUTT against CCL8 gave a median seed-adjusted z-score of 0.436.
For CAACCAACAUUUACAUAUUTT against OPRK1, the median seed-adjusted z-score was -1.08 (active).
In the case of GACCUAUGCAGUUCGAAAATT against SFRS1, the median seed-adjusted z-score is reported as -1.66 (active).
GCUUUUACAACAUUUCGAATT against SLC30A4 showed a median seed-adjusted z-score of 0.158.
In the case of CCGGGACAGUGACAUCAUATT against ENDOD1, the median seed-adjusted z-score is reported as -0.138.
In the case of CAGUGGGAACGACAACUUUTT against HNRPA1P4, the median seed-adjusted z-score is reported as -0.906.
GGAUGAGAAAGUCGUGAAATT against TSHZ2 showed a median seed-adjusted z-score of -0.361.
For GGAGAAAAACUAUAUGAAUTT against ZNF585B, the median seed-adjusted z-score was 0.158.
CUACAAAUCCCUUACCAAUTT against TRDMT1 gave a median seed-adjusted z-score of 0.
With AGAGAUCACCGAUUACAGATT against ISG20 the median seed-adjusted z-score was 0.0209.
CAGUGUGGAUACUAAUAAATT against PMVK gave a median seed-adjusted z-score of 0.269.
For AAUCACAACUCCUAAAAGATT against POLR2J3, the median seed-adjusted z-score was -5.42 (active).
With GGACCGUCUACUCAUCCAATT against IL8RB the median seed-adjusted z-score was -0.387.
With GUUCAUCCCUUAUUCGACATT against ZNF215 the median seed-adjusted z-score was 0.485.
Sequence GGCAAAAACUGUGAAUUAUTT against F10 has a median seed-adjusted z-score of -0.0033.
With CAAGUACCCUGAUAGAGUUTT against ABHD4 the median seed-adjusted z-score was -0.054.
Sequence GCACCAAACUUAGCUACGATT against DIS3L2 has a median seed-adjusted z-score of -0.265.
In the case of GUCACGUCUUGAUACCUCUTT against ACAD8, the median seed-adjusted z-score is reported as 1.06 (active).
GGAUUAUCUCCUCAUUACATT against MCF2L2 gave a median seed-adjusted z-score of -0.465.
CAGAGAAACGAGUCUUUAATT against ST6GALNAC5 showed a median seed-adjusted z-score of -0.0321.
GCGAGGCUGUUAACCCUUATT against PRKCQ showed a median seed-adjusted z-score of 0.692.
With CAGAUUACGUUUAUAAGAATT against ZNF274 the median seed-adjusted z-score was 0.452.
With GCUAUUUGCUGGCUACAAATT against POLR2J3 the median seed-adjusted z-score was -5.42 (active).
